# A number with no mark means an inactive call.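 The calls were made as follows: active = MAPPIT score above the 99th percentile of random reference set scores in the same batch; inactive = at or below it.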
# B1: Hsc70-5 (protein)
# chain: MLRVPKFLPRLARQAGVVPSHMSGASSMFRNLPGASNGISSQLRYKSGEVKGAVIGIDLGTTNSCLAVMEGKQAKVIENAEGARTTPSHVAFTKDGERLVGMPAKRQAVTNSANTFYATKRLIGRRFDDPEVKKDITNLSYKVVKASNGDAWVSSTDGKVYSPSQIGAFILMKMKETAEAYLNTPVKNAVVTVPAYFNDSQRQATKDAGQIAGLNVLRVINEPTAAALAYGMDKTEDKIIAVYDLGGGTFDISILEIQKGVFEVKSTNGDTLLGGEDFDNHIVNFLVAEFKKDSGIDIRKDNIAMQRLKEAAEKAKCELSSSQQTDINLPYLTMDAAGPQHMNLKLTRSKLESLVGDLIKRTIQPCQKALSDAEVSKSEIGEVLLVGGMTRMPKVQSTVQELFGRQPSRSVNPDEAVAVGAAVQGGVLAGDVTDVLLLDVTPLSLGIETLGGVFTRLISRNTTIPTKKSQVFSTASDGQTQVEIKVHQGEREMANDNKLLGSFTLVGIPPAPRGVPQIEVVFDIDANGIVHVSAKDKGTGKEQQIVIQSSGGLSKDEIENMIKKAEEYATADKQKRELIEIVNQGESIVHDTETKMEEFKSQLPAEECEKLKKEIADLRTLLANKETADLEEVRKATSSLQQSSLKLFELAYKKMSAERESNAGAGSSDSSSSSDTSGEAKKEEKN
# B2: unk (protein)
# chain: MLANETNKLLLSSQQEKPNHYTYLKEFRVEQCQSFLQHKCNQHRPFVCFNWHFQNQRRRRPVRKRDGTFNYSADNYCTKYDETTGICPEGDECPYLHRTAGDTERRYHLRYYKTCMCVHDTDSRGYCVKNGLHCAFAHGMQDQRPPVYDIKELETLQNAESTLDSTNALNALDKERNLMNEDPKWQDTNYVLANYKTEPCKRPPRLCRQGYACPQYHNSKDKRRSPRKYKYRSTPCPNVKHGEEWGEPGNCEAGDNCQYCHTRTEQQFHPEIYKSTKCNDVQQAGYCPRSVFCAFAHVEPCSMDDPRENSLSASLANTSLLTRSSAPINIPNTTLSNSINDFNSGSFAVNIPSSSLTYSPTNHANLFNVDAFNYGGSNKLSNSLSATQNDSSLFFPSRIISPGFGDGLSISPSVRISELNTIRDDINSSSVGNSLFENTLNTAKNAFSLQSLQSQNNSDLGRITNELLTKNAQIHKLNGRFEDMACKLKIAELHRDKAKQEAQEWKERYDLAQIQLNLPAELRDLSIQKLKQLQSKLRTDLEEVDKVLYLENAKKCMKCEENNRTVTLEPCNHLSICNTCAESVTECPYCQVPVITTHT
# B3: RpS21 (protein)
# chain: MENDAGENVDLYVPRKCSASNRIIHAKDHASVQLSIVDVDPETGRQTDGSKTYAICGEIRRMGESDDCIVRLAKKDGIITKNF
# B4: zetaTry (protein)
# chain: MSSSWIVGLLAFLVSLVALTQGLPLLEDLDEKSVPDGRIVGGYATDIAQVPYQISLRYKGITTPENPFRHRCGGSIFNETTIVTAAHCVIGTVASQYKVVAGTNFQTGSDGVITNVKEIVMHEGYYSGAAYNNDIAILFVDPPLPLNNFTIKAIKLALEQPIEGTVSKVSGWGTTSPGGYSSNQLLAVDVPIVSNELCDQDYEDFGDETYRITSAMLCAGKRGVGGADACQGDSGGPLAVRDELYGVVSWGNSCALPNYPGVYANVAYLRPWIDAVLAGL
# B5: Cyp4d2 (protein)
# chain: MLGVVGVLLLVAFATLLLWDFLWRRRGNGILPGPRPLPFLGNLLMYRGLDPEQIMDFVKKNQRKYGRLYRVWILHQLAVFSTDPRDIEFVLSSQQHITKNNLYKLLNCWLGDGLLMSTGRKWHGRRKIITPTFHFKILEQFVEIFDQQSAVMVEQLQSRADGKTPINIFPVICLTALDIIAETAMGTKINAQKNPNLPYVQAVNDVTNILIKRFIHAWQRVDWIFRLTQPTEAKRQDKAIKVMHDFTENIIRERRETLVNNSKETTPEEEVNFLGQKRRMALLDVLLQSTIDGAPLSDEDIREEVDTFMFEGHDTTTSAISFCLYEISRHPEVQQRLQQEIRDVLGEDRKSPVTLRDLGELKFMENVIKESLRLHPPVPMIGRWFAEDVEIRGKHIPAGTNFTMGIFVLLRDPEYFESPDEFRPERFDADVPQIHPYAYIPFSAGPRNCIGQKFAMLEMKSTVSKLLRHFELLPLGPEPRHSMNIVLRSANGVHLGLKPRA
# B6: CG33169 (protein)
# chain: MRQLKGKVKETRKQKKERKLDNLETQAKIRTVVLPALGVLAVFLVLFVYLKTRPAVLA
# B7: Mob2 (protein)
# chain: MNWAISNLTGGNRVSRAILVRYSSVPLADATNDGSSTAPQTPTASTPRPSSSHSSLSSTFAATFLHASSRHIPGRAVPRQNANGQNGGKGNASGAGGGAGGGGAGGASGGTGGTGAQAAGQLSLPLDVEETVTCFCRKARRKERDGDQNSTDTKLYLEESVLERKLPEADLKALVDLPAGLDYNEWLASHTLALFEHVNLVYGTISEFCTQSGCADMTGPGNRTYLWFDEKGKKTRVAAPQYIDYVMTFTQKTVSDESIFPTKYANEFPGSFESIARKILRLQFHVIAHLYAAHFREIALLGLHTHLNLTFAHLTALHRRFNLIDEKETDVLRDLEVALRLTDDTGGCQDATSTTSSVHDHSHSGDLQHQSLQQQQQHHNSSSNSTSSAEAFHVNSQSNNGSTSASASVSLIDGDAVAPPICTQPEAGAGCKPAGSSGLLGGILGDLTSGEFGDTTRYCTSAVPQAAAAAGAGVGGTAIGATDAAALNNGAGALHLNFSNNNNNNHNLNHHHHHHHHHGHHGHHHAAQQQQQHSGLIQCNAAGGGGNATGVATGGATAAASSTTTA
# B8: hth (protein)
# chain: MAQPRYDDGLHGYGMDSGAAAAAMYDPHAGHRPPGLQGLPSHHSPHMTHAAAAAATVGMHGYHSGAGGHGTPSHVSPVGNHLMGAIPEVHKRDKDAIYEHPLFPLLALIFEKCELATCTPREPGVQGGDVCSSESFNEDIAMFSKQIRSQKPYYTADPEVDSLMVQAIQVLRFHLLELEKVHELCDNFCHRYISCLKGKMPIDLVIDERDTTKPPELGSANGEGRSNADSTSHTDGASTPDVRPPSSSLSYGGAMNDDARSPGAGSTPGPLSQQPPALDTSDPDGKFLSSLNPSELTYDGRWCRREWSSPADARNADASRRLYSSVFLGSPDNFGTSASGDASNASIGSGEGTGEEDDDASGKKNQKKRGIFPKVATNILRAWLFQHLTHPYPSEDQKKQLAQDTGLTILQVNNWFINARRRIVQPMIDQSNRAVYTPHPGPSGYGHDAMGYMMDSQAHMMHRPPGDPGFHQGYPHYPPAEYYGQHL
# B9: Nup62 (protein)
# chain: MVFQLPTTTAAPTGGATSSFSFGLSTGTPAAAPASGAATTAPATKTTFSFGTPAPTAGIGGGDADNSKAQAPPAFGFGLGSGTASAPLTLGTQAAANPASTTSATATGTSAAPPAFGGFTAQPAASVVPTIATSAPNTAATTTGLLGGSGLGAPKTTAAASTTLTAAPSAIASTQGAAPAPTLSTGGAFANLTTETKTTDSSAVSTASQLSYHQLEEHINKWTLEFEEQEKVFTEQATQINAWDKLLISNNGKIVELNDAVKKVKTDQQVLDQELEFIATQQKELEDSLGPLEKEFVNLPRVDMERSQTYLMVENLDTQLKQMSEDLKEIIDNLNEANKGQDTTDPIIQIGKILNAHMNSLQWIESQSTNISKKLEDIGKIQDSQKRDIFRAPF
# B10: CycB (protein)
# chain: MVGTTLKMRGDENASENFKQVQLKKLTVPSMEATTKRAALGDLQNRGISRPIAAKDAAQKDSKDLKLTDALRNAKARVDSHWKKQPLGSTNGNGNGAVPPKVNEGGVSAFLRSNSVRNRVPTKTTVEPTKVTVKSSSSENVNEPTLKREDSNLSKKSLTKLRAALAKPVMGVSGIRREPVAVSRKEAETKKELPETKKDSLEVKKDATRMPLIRGNSAVTTTTSTMPTTMSLSSKRLAGIEDIDANDKENLVLVSEYVNDIYDYLYQVELEQPIHKDHLAGQKEVSHKMRAVLIDWINEVHLQFHLAAETFQLAVAIIDRYLQVVKDTKRTYLQLVGVTALFIATKYEELFPPAIGDFVFITDDTYTARQIRQMELQIFKAIDCNLSRPLPIHFLRRYSKAAGAEDEHHTMSKYFIELASVDYEMATYRPSEIAAASLFLSLHLLNGNHRAGTGFNDRHWTPTLTFYSRYSAAHLRPITRLIAKLARDAPQAKLKAIYNKYQGSKFQKIALRTELTGALMDSIVGQSQRK
# B11: PolZ2 (protein)
# chain: MQAEIKADIIVEAMEVLVNHILYVRGIYPSHIFKMKRMYNSPIYVSIFPPLNNYLAGVLKSAQELLRRRELQCLELIVYQKENEKLESYKMQLETQRSGLPAEDHLMEFEQNMRSVIYKISQRLNQAPKLPAGSCQFKVHLHTTQEAFIRFSHDSQYQEFPWLQTQKTESQATGRTVYLLPLARVDDLGLKMDVLIVN
# B12: Ubc4 (protein)
# chain: MANMAVSRIKREFKEVMRSEEIVQCSIKIELVNDSWTELRGEIAGPPDTPYEGGKFVLEIKVPETYPFNPPKVRFITRIWHPNISSVTGAICLDILKDNWAAAMTLRTVLLSLQALLAAAEPDDPQDAVVAYQFKDKYDLFLLTAKHWTNAYAGGPHTFPDCDSKIQRLRDMGIDEHEARAVLSKENWNLEKATEGLFS
# B13: RpS3A (protein)
# chain: MAVGKNKGLSKGGKKGGKKKVVDPFSRKDWYDVKAPNMFQTRQIGKTLVNRTQGQRIASDYLKGRVFEVSLADLQKDIDPERSFRKFRLIAEDVQDRNVLCNFHGMDLTTDKYRSMVKKWQTLIEAIVEAKTVDGYLLRVFCIGFTAKDQQSQRKTCYAQQSQVRKIRARMTDIITNEVSGADLKQLVNKLALDSIAKDIEKSCQRIYPLHDVYIRKVKVLKKPRFDVSKLLELHGDGGGKSVEAVVSSEGAVIDRPEGYEPPVQEAV
# Legend:
# Assay in all cases: MAPPIT interaction score (arbitrary units); higher = stronger binary interaction signal, active = hit call of the paper
# CG31121 = conditions: MAPPIT configuration: N-N; pair source set: Curagen_high_conf
# CG32846 = conditions: MAPPIT configuration: N-N; pair source set: screen_1
# Git = conditions: MAPPIT configuration: N-N; pair source set: screen_2
# Mst87F = conditions: MAPPIT configuration: N-N; pair source set: screen_2
# CG33514 = conditions: MAPPIT configuration: N-N; pair source set: DPIM
# cv = conditions: MAPPIT configuration: N-N; pair source set: DPIM
# dah = conditions: MAPPIT configuration: N-N; pair source set: DPIM
# CG31600 = conditions: MAPPIT configuration: N-C; pair source set: screen_4
# CG34149 = conditions: MAPPIT configuration: N-C; pair source set: RRS
# CG31523 = conditions: MAPPIT configuration: N-C; pair source set: screen_3
# EMC5 = conditions: MAPPIT configuration: N-C; pair source set: screen_3
# RNASEK = conditions: MAPPIT configuration: N-C; pair source set: screen_3
# CG34168 = conditions: MAPPIT configuration: N-N; pair source set: Curagen_high_conf
# CG32425 = conditions: MAPPIT configuration: N-C; pair source set: screen_3
# CG5327 = conditions: MAPPIT configuration: N-C; pair source set: screen_3
# CG32809 = conditions: MAPPIT configuration: N-N; pair source set: Curagen_low_conf
# RhoGAP92B = conditions: MAPPIT configuration: N-N; pair source set: Curagen_low_conf
# CG31550 = conditions: MAPPIT configuration: N-N; pair source set: Lit-BS-16
# GstE2 = conditions: MAPPIT configuration: N-N; pair source set: Finley_Y2H
# PAN3 = conditions: MAPPIT configuration: N-N; pair source set: Lit-BS-16
# Rbp6 = conditions: MAPPIT configuration: N-N; pair source set: Finley_Y2H
# CG3085 = conditions: MAPPIT configuration: N-C; pair source set: screen_3
# CG8281 = conditions: MAPPIT configuration: N-N; pair source set: screen_1
# Gale = conditions: MAPPIT configuration: N-N; pair source set: DPIM
# PHDP = conditions: MAPPIT configuration: N-N; pair source set: Finley_Y2H
# Vsx2 = conditions: MAPPIT configuration: N-N; pair source set: Finley_Y2H
# eco = conditions: MAPPIT configuration: N-N; pair source set: screen_1
# CG3356 = conditions: MAPPIT configuration: N-N; pair source set: Lit-BS-16
# sinah = conditions: MAPPIT configuration: N-N; pair source set: screen_1
# CG32182 = conditions: MAPPIT configuration: N-N; pair source set: RRS
# 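Also: HEK293T cells with Epo stimulation, STAT-responsive firefly luciferase reporter, fold induction versus unstimulated cells divided by the larger fold induction of two negative controls lacking either bait or prey.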
binder,measurement,setting,value
B1,MAPPIT interaction score,CG31121,0.0518
B2,MAPPIT interaction score,CG32846,-2.23
same,MAPPIT interaction score,Git,1.05
same,MAPPIT interaction score,Mst87F,0.54
B3,MAPPIT interaction score,CG33514,0.423
same,MAPPIT interaction score,cv,-0.17
same,MAPPIT interaction score,dah,-0.359
B4,MAPPIT interaction score,CG31600,0.866
B5,MAPPIT interaction score,CG34149,-1.31
B6,MAPPIT interaction score,CG31523,0.414
same,MAPPIT interaction score,EMC5,-0.647
same,MAPPIT interaction score,RNASEK,0.381
B7,MAPPIT interaction score,CG34168,0.212
B8,MAPPIT interaction score,CG32425,3.41
same,MAPPIT interaction score,CG5327,3.17
B9,MAPPIT interaction score,CG32809,2.19
same,MAPPIT interaction score,RhoGAP92B,0.00556
B10,MAPPIT interaction score,CG31550,0.517
same,MAPPIT interaction score,GstE2,0.748
same,MAPPIT interaction score,PAN3,0.557
same,MAPPIT interaction score,Rbp6,0.383
B11,MAPPIT interaction score,CG3085,1.42
same,MAPPIT interaction score,CG8281,1.67
same,MAPPIT interaction score,Gale,0.112
same,MAPPIT interaction score,PHDP,-0.0614
same,MAPPIT interaction score,Vsx2,0.017
same,MAPPIT interaction score,eco,0.29
B12,MAPPIT interaction score,CG3356,0.159
same,MAPPIT interaction score,sinah,2.14
B13,MAPPIT interaction score,CG32182,0.147

# Reference: the supplement of paper PMC10105736
